The structures appear in SMILES notation. Compounds without any hit were thinned out: in the full panel of roughly 83,000, 20% have a hit.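 Testing used 96-well plates and a 48-hour single-concentration exposure. Example: -40 means 40% of the starting cells died.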 Values without a mark were called inactive. Calls of active or inactive are those of the source. Rule for the calls: active = growth percent below 10; inactive = the rest.

One assay relates to NCI-H522 lung. The experiment in a line: NCI-60 one-dose screen, 48 h (100 = growth as untreated, 0 = no growth, -100 = all killed). Conditions: 10 µM unless noted.
For `CCCC(=O)CC(C)=O.CCCC(=O)CC(C)=O.[Cu]`, the growth is 91%.
Still for that read-out and setting: the result for `COc1cc(C(C)n2cc(-c3ccccc3)nn2)ccc1OC1CCCCC1` (stereo unspecified) reads 50.3%; that for `NC1(N2SC(S)=C3CCCC=C32)CCCCC1`, 81.9%.
Consider `CCN1CCN(c2cc(C)c3cc(NC(=O)c4ccc(OC)c(OC)c4)ccc3n2)CC1`, for which the growth is 51.8%.
As for `CC(C)[C@H](NC(=O)Cn1cc(C(=O)O)nn1)C(=O)O`, the growth is 104%.
Regarding `C=C[C@@H]1CCC/C=C/[C@@H]2C[C@H](O)C[C@H]2[C@H](O)/C=C/C(=O)O1`, the growth is -24.5% (active).
Regarding `COc1ccc(Nc2nc(N/N=C/c3ccc(O)cc3)nc(Nc3ccc([N+](=O)[O-])cc3)n2)cc1`, the growth was 95.3%.
Same read-out and setting: the result for `Cc1ccc(CN2CCC(C(=O)Nc3ccc(-c4cc5ccccc5[nH]4)cc3)CC2)o1` reads 72%.
Still for that read-out and setting: the result for `O=C(Nc1ccc(N2CCNCC2)cc1)c1[nH]ncc1Nc1cc(Oc2ccccc2)ncn1` reads 8.05% (active).
On the same count and under the same terms, the result for `CN1C(=O)N(C)C2C1NN=c1s/c(=C\c3ccc([N+](=O)[O-])cc3)c(=O)n12` (stereo unspecified) reads 43.6%.
Consider `Nc1ccc(-c2nc3cc(Oc4ccc(Oc5ccc6[nH]c(-c7ccc(N)cc7)nc6c5)cc4)ccc3[nH]2)cc1`, for which the growth was 73.7%.
As to `COc1cccc2cc(N(C)c3nc(C)nc4ccsc34)ccc12`, the growth is -15.2% (active).
The same measure, in the same setting: under `COc1cc(/C=C2\CCC/C(=C\c3cc(CN4CCCCC4)c(O)c(OC)c3)C2=O)cc(CN2CCCCC2)c1O` stands 87%; under `CCOC(=O)C1=C(C)N=c2s/c(=C\c3ccccc3O)c(=O)n2C1c1ccc(OC)c2ccccc12` (stereo unspecified), -36.2% (active); under `CCN1C(=O)N(CC)C2Nn3c(s/c(=C4\C(=O)N(C(C)C)c5ccccc54)c3=O)=NC21` (stereo unspecified), 27.2%.
For the compound `Cc1c(-c2csc(-n3nc(C(F)(F)F)cc3C(F)(F)F)n2)no[n+]1[O-]`, the growth was 87.4%.
Turning to `CC1(O)COCCCCOc2c(CN)cccc2NC(=O)c2nc(cnc2N)-c2ccc(cc2)S(=O)(=O)C(C)(C)C1` (stereo unspecified), the growth was -40.5% (active).
As to `COc1nc2c(c(=O)n1C)N=C1c3ccccc3C(=O)C1C(c1ccccc1)N2` (stereo unspecified), the growth is 102%.
For `CS(=O)(=O)Nc1ccc(C(=O)NC(C(=O)NO)c2ccc(-c3cccc(F)c3)cc2)cc1` (stereo unspecified), the growth is 30%.
On to `COc1cc(C(=O)Nc2ccc(-c3nc4ccccc4[nH]3)cc2)cc(OC)c1OC`, for which the growth is 25%.
Consider `Fc1ccc(Oc2ccc(Nc3ncnc4onc(-c5ccccc5)c34)cc2)cc1`, for which the growth is 90.5%.
Turning to `CC1=C(CC(=O)c2cccc([N+](=O)[O-])c2)C(=O)c2ccccc2C1=O`, the growth is -47.2% (active).
On the same count and under the same terms, the result for `COc1ccc(Cn2cc(Cn3c(=O)c(-c4nc5ccccc5[nH]4)cc4ccccc43)nn2)c(OC)c1OC` reads -1.1% (active); that for `COc1ccc(Cn2c(Br)c3c(c2Br)-c2nc(N)sc2CC3)cc1`, 2.16% (active); that for `O=C(N/N=C/c1ccccc1O)C(=O)Nc1ccc(F)cc1`, 15.7%.
Regarding `CCOc1ccc(Nc2ccnc3cc(Cl)ccc23)cc1`, the growth was -35.4% (active).
Still for that read-out and setting: under `COc1cc(/C=C2\CN(C)C/C(=C\c3cc(CN4CCCC4)c(O)c(OC)c3)C2=O)cc(CN2CCCC2)c1O` stands 34.7%; under `CCOC(=O)c1cnc2c(C)cccc2c1Nc1ccc(C(C)=O)cc1`, -78.5% (active); under `COc1cc(C(=O)O/N=C(\N)Cc2cccc3ccccc23)cc(OC)c1OC`, -10.9% (active).
Consider `Nc1ncnc(N)c1NC(=O)c1ccc(OCc2ccccc2)cc1`, for which the growth was 91.3%.
Regarding `O=C1C(=O)c2c(ccc3ccccc23)-c2ccccc21`, the growth was -77.4% (active).
`CCOC(=O)c1sc(-c2ccc(OS(=O)(=O)c3cccs3)c(C=O)c2)nc1C`: the growth was -2.27% (active).
For `O=c1oc2ccc(F)cc2c(=O)n1-c1ccc(Cl)cc1F`, the growth was -16.9% (active).
For `Cc1ccc(C)c(-c2csc(Nc3ccc(C)c(C)c3)n2)c1`, the growth was 65.3%.
Take `Nc1ccc(-n2c(=O)oc3ccc(Cl)cc3c2=O)c(Cl)c1`: the growth is -20.1% (active).
On the same count and under the same terms, the result for `c1ccc(-c2ccc(-c3nc4ccccc4[nH]3)cc2)cc1` reads 94.3%.
With `COc1ccc(-c2nc(-c3ccccn3)c(-c3ccccn3)n2CC(C)C)cc1OC1CCCC1`, the growth is 20.8%.
As for `CN(C)c1ccc(N=Cc2ccc(N3CCOCC3)cc2)cc1`, the growth is 42.4%.

The next assay deals with A549/ATCC NSCLC. The description is as above. Conditions: 10 µM unless noted.
`CCCC(=O)CC(C)=O.CCCC(=O)CC(C)=O.[Cu]`: the growth is 79.4%.
For `COc1cc(C(C)n2cc(-c3ccccc3)nn2)ccc1OC1CCCCC1` (stereo unspecified), the growth was 61.6%.
In the case of `NC1(N2SC(S)=C3CCCC=C32)CCCCC1`, the growth is 100%.
The same measure, in the same setting: the result for `CCN1CCN(c2cc(C)c3cc(NC(=O)c4ccc(OC)c(OC)c4)ccc3n2)CC1` reads 33.3%.
Same read-out and setting: the result for `CC(C)[C@H](NC(=O)Cn1cc(C(=O)O)nn1)C(=O)O` reads 97%; that for `C=C[C@@H]1CCC/C=C/[C@@H]2C[C@H](O)C[C@H]2[C@H](O)/C=C/C(=O)O1`, 22.6%.
Regarding `COc1ccc(Nc2nc(N/N=C/c3ccc(O)cc3)nc(Nc3ccc([N+](=O)[O-])cc3)n2)cc1`, the growth was 104%.
Take `Cc1ccc(CN2CCC(C(=O)Nc3ccc(-c4cc5ccccc5[nH]4)cc3)CC2)o1`: the growth was 33.7%.
`O=C(Nc1ccc(N2CCNCC2)cc1)c1[nH]ncc1Nc1cc(Oc2ccccc2)ncn1`: the growth is -49.8% (active).
Turning to `CN1C(=O)N(C)C2C1NN=c1s/c(=C\c3ccc([N+](=O)[O-])cc3)c(=O)n12` (stereo unspecified), the growth is 59.9%.
For the compound `Nc1ccc(-c2nc3cc(Oc4ccc(Oc5ccc6[nH]c(-c7ccc(N)cc7)nc6c5)cc4)ccc3[nH]2)cc1`, the growth is 96.8%.
With `COc1cccc2cc(N(C)c3nc(C)nc4ccsc34)ccc12`, the growth is 7.7% (active).
Regarding `COc1cc(/C=C2\CCC/C(=C\c3cc(CN4CCCCC4)c(O)c(OC)c3)C2=O)cc(CN2CCCCC2)c1O`, the growth was 89.7%.
On to `CCOC(=O)C1=C(C)N=c2s/c(=C\c3ccccc3O)c(=O)n2C1c1ccc(OC)c2ccccc12` (stereo unspecified), for which the growth was -21.1% (active).
For `CCN1C(=O)N(CC)C2Nn3c(s/c(=C4\C(=O)N(C(C)C)c5ccccc54)c3=O)=NC21` (stereo unspecified), the growth is 30.4%.
The same measure, in the same setting: under `Cc1c(-c2csc(-n3nc(C(F)(F)F)cc3C(F)(F)F)n2)no[n+]1[O-]` stands 95.3%; under `CC1(O)COCCCCOc2c(CN)cccc2NC(=O)c2nc(cnc2N)-c2ccc(cc2)S(=O)(=O)C(C)(C)C1` (stereo unspecified), -52.8% (active); under `COc1nc2c(c(=O)n1C)N=C1c3ccccc3C(=O)C1C(c1ccccc1)N2` (stereo unspecified), 91.5%.
For `CS(=O)(=O)Nc1ccc(C(=O)NC(C(=O)NO)c2ccc(-c3cccc(F)c3)cc2)cc1` (stereo unspecified), the growth is 103%.
On the same count and under the same terms, the result for `COc1cc(C(=O)Nc2ccc(-c3nc4ccccc4[nH]3)cc2)cc(OC)c1OC` reads 45.8%; that for `Fc1ccc(Oc2ccc(Nc3ncnc4onc(-c5ccccc5)c34)cc2)cc1`, 90.1%; that for `CC1=C(CC(=O)c2cccc([N+](=O)[O-])c2)C(=O)c2ccccc2C1=O`, -15.3% (active).
Still for that read-out and setting: under `COc1ccc(Cn2cc(Cn3c(=O)c(-c4nc5ccccc5[nH]4)cc4ccccc43)nn2)c(OC)c1OC` stands 9.33% (active); under `COc1ccc(Cn2c(Br)c3c(c2Br)-c2nc(N)sc2CC3)cc1`, 39.1%.
In the case of `O=C(N/N=C/c1ccccc1O)C(=O)Nc1ccc(F)cc1`, the growth is 44.8%.
On to `CCOc1ccc(Nc2ccnc3cc(Cl)ccc23)cc1`, for which the growth was 1.55% (active).
`COc1cc(/C=C2\CN(C)C/C(=C\c3cc(CN4CCCC4)c(O)c(OC)c3)C2=O)cc(CN2CCCC2)c1O`: the growth is 85.6%.
On to `CCOC(=O)c1cnc2c(C)cccc2c1Nc1ccc(C(C)=O)cc1`, for which the growth is -60.9% (active).
As to `COc1cc(C(=O)O/N=C(\N)Cc2cccc3ccccc23)cc(OC)c1OC`, the growth is 12.2%.
For `Nc1ncnc(N)c1NC(=O)c1ccc(OCc2ccccc2)cc1`, the growth was 103%.
Take `O=C1C(=O)c2c(ccc3ccccc23)-c2ccccc21`: the growth is 24.1%.
On to `CCOC(=O)c1sc(-c2ccc(OS(=O)(=O)c3cccs3)c(C=O)c2)nc1C`, for which the growth is 32.5%.
Regarding `O=c1oc2ccc(F)cc2c(=O)n1-c1ccc(Cl)cc1F`, the growth is 3.43% (active).
On the same count and under the same terms, under `Cc1ccc(C)c(-c2csc(Nc3ccc(C)c(C)c3)n2)c1` stands 43.6%; under `Nc1ccc(-n2c(=O)oc3ccc(Cl)cc3c2=O)c(Cl)c1`, 6.26% (active).
For `c1ccc(-c2ccc(-c3nc4ccccc4[nH]3)cc2)cc1`, the growth is 91.8%.
Same read-out and setting: the result for `COc1ccc(-c2nc(-c3ccccn3)c(-c3ccccn3)n2CC(C)C)cc1OC1CCCC1` reads 8.04% (active).
Still for that read-out and setting: the result for `CN(C)c1ccc(N=Cc2ccc(N3CCOCC3)cc2)cc1` reads 73.7%.

(Values after PubChem BioAssay (NCI).)
